The source of these data is PubChem BioAssay AID602 (SRMLSC, 2007).

The nature of this assay: MRP1 drug-resistance reversers in H69AR cells – cell-based, doxorubicin co-treatment, primary screen (AID 602).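 On differential viability (reversal): larger differential means the compound sensitizes cells more to doxorubicin.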 The settings on record: CellTiter-Glo, 72 h, at 10 µM; for differential viability (reversal): stronger effect = higher value. (In general: ATP-based viability assays read luminescence as a measure of living cells.)
Setting [1] is: H69AR cells + 2 uM doxorubicin, measured here: viability with 2 uM doxorubicin, stronger effect = lower value.
The mark [2] stands for this setting: H69AR cells, measured here: cytotoxicity without doxorubicin.

About 35 (0.04%) of roughly 85,000 compounds were called active. This is one part of a sample in which actives are shown more often than they occur.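 How the source made its calls: active means viability drop by adding the cancer drug above about 55%, with treated viability meeting a 40% cutoff (limit read from the data); inactive means the rest, inconclusive results apart.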

Take `CC(=O)NC1(c2cccc(F)c2)CCN(CC(=O)NC(C)C)CC1`: the differential viability (reversal) (H69AR cells + 2 uM doxorubicin) was -7.86% (inactive). Also, the viability reads like this: under setting [1], 90.6%; under setting [2], 82.8%.
Turning to `O=S(=O)(Cc1cc(Sc2ccccc2)nc(-c2ccccc2)n1)c1ccccc1`, under “H69AR cells + 2 uM doxorubicin”, the differential viability (reversal) was -7.14% (inactive). The viability is, setting by setting: under setting [1], 91.4%; under setting [2], 84.3%.
`Cc1csc(OCC(=O)Nc2ccc(C)c(C)c2)n1`: where the note is “H69AR cells + 2 uM doxorubicin”, the differential viability (reversal) is 0.06% (inactive). For the same compound, the viability runs as follows: under setting [1], 107%; under setting [2], 107%.
As to `O=C(NCC1CCC(C(=O)O)CC1)OCc1ccccc1` (centres undefined), the differential viability (reversal) (H69AR cells + 2 uM doxorubicin) is 6.33% (inactive). The viability amounted to 92.2% under setting [1] and 98.5% under setting [2].
Take `O=C1C2C3C=CC(C4CC34)C2C(=O)N1/N=C/c1ccc(-c2ccccc2[N+](=O)[O-])o1` (centres undefined): the differential viability (reversal) (H69AR cells + 2 uM doxorubicin) was 16.1% (inactive). In addition, the viability under setting [1] stood at 70.3% and the viability under setting [2] turned out to be 86.5%.
In the case of `CCN(CC)C(=O)CN(c1cccc(OC)c1)S(=O)(=O)c1ccc(C)cc1`, the differential viability (reversal) (H69AR cells + 2 uM doxorubicin) was -12.4% (inactive). In addition, the viability came to 94.7% under setting [1] and 82.3% under setting [2].
On to `COc1ccc(NC(=O)C2C3C=CC(C3)C2C(=O)NCc2ccccn2)c(OC)c1` (centres undefined), for which the differential viability (reversal) (H69AR cells + 2 uM doxorubicin) is 48.3% (inactive). Moreover, the viability came out at 44.7% under setting [1] and 93.1% under setting [2].
As to `CCCc1nc2scc(-c3ccc(C)cc3)c2c(=O)n1N`, the differential viability (reversal) (H69AR cells + 2 uM doxorubicin) was -37.7% (inactive). Further, the viability reads like this: under setting [1], 83.8%; under setting [2], 46.1%.
Turning to `CCCc1nc(NCc2ccc3c(c2)OCO3)c2nnn(Cc3ccccc3Cl)c2n1`, the differential viability (reversal) (H69AR cells + 2 uM doxorubicin) is 1.6% (inactive). Besides, the viability under setting [1] came out at 23% and the viability under setting [2] is 24.6%.
Turning to `Cc1cccc(N2CCN(C(c3ccc(N(C)C)cc3)c3nnnn3C(C)(C)C)CC2)c1C` (centres undefined), for the setting “H69AR cells + 2 uM doxorubicin”, the differential viability (reversal) was 2.35% (inactive). Moreover, the viability runs as follows: under setting [1], 81%; under setting [2], 83.3%.
For `Cc1cc2nnc(SCC(=O)N3CCN(c4ccccc4)CC3)n2c(N)n1`, where the note is “H69AR cells + 2 uM doxorubicin”, the differential viability (reversal) is -1.47% (inactive). In addition, the viability runs as follows: under setting [1], 65.8%; under setting [2], 64.4%.
Consider `CCCC(C)C(=O)Nc1ccc(NC(C)=O)cc1` (centres undefined), for which, for the setting “H69AR cells + 2 uM doxorubicin”, the differential viability (reversal) is 22.1% (inactive). For the same compound, the viability reads like this: under setting [1], 80.5%; under setting [2], 103%.
As to `Cc1ccc(O)c(CNc2nc3ccccc3n2C)c1`, the differential viability (reversal) (H69AR cells + 2 uM doxorubicin) is 3.81% (inactive). Also, the viability came out at 84.6% under setting [1] and 88.4% under setting [2].
With `O=C1CSC(c2cccc(F)c2)N1c1ccc(O)cc1` (centres undefined), the differential viability (reversal) (H69AR cells + 2 uM doxorubicin) was 12.3% (inactive). Moreover, the viability worked out at 88.2% under setting [1] and 101% under setting [2].
Regarding `CCN(CC)CCNC(=O)CCCCCn1c(=O)[nH]c2cc(C(=O)OC)ccc2c1=O`, the differential viability (reversal) (H69AR cells + 2 uM doxorubicin) is 10.3% (inactive). Also, the viability reads like this: under setting [1], 91.6%; under setting [2], 102%.
For `O=C(c1ccc2c(c1)OCO2)N1CCN(C(=O)c2ccco2)CC1` the same measures were 18.9% (inactive), 73% and 91.9%.
On to `COC(=O)c1ccccc1NC(=O)CSc1nnnn1C`, for which the differential viability (reversal) (H69AR cells + 2 uM doxorubicin) was -8.64% (inactive). In addition, the viability under setting [1] was found to be 104% and the viability under setting [2] is 95.3%.
Regarding `Nc1nc(C23CC4CC(CC(C4)C2)C3)cs1`, the differential viability (reversal) (H69AR cells + 2 uM doxorubicin) is -3.46% (inactive). In addition, the viability amounted to 96.8% under setting [1] and 93.3% under setting [2].
With `COC(=O)CNC(=O)c1ccccc1F`, for the setting “H69AR cells + 2 uM doxorubicin”, the differential viability (reversal) is -4.37% (inactive). Also, the viability reads like this: under setting [1], 89.6%; under setting [2], 85.2%.
As to `Cc1nnc(SCC(=O)NC2CCCC2)s1`, where the note is “H69AR cells + 2 uM doxorubicin”, the differential viability (reversal) is 7.72% (inactive). Also, the viability is, setting by setting: under setting [1], 107%; under setting [2], 115%.
For `CC(c1ccccn1)N(CCN(C)C)C(=S)Nc1ccccc1F` (centres undefined), in that order: 16.9% (inactive), 100% and 117%.
Turning to `Cc1cc(C)n(-c2nnc(C)n2NC(=O)c2cccc(Cl)c2)n1`, the differential viability (reversal) (H69AR cells + 2 uM doxorubicin) is -4.55% (inactive). Further, the viability is, setting by setting: under setting [1], 92.7%; under setting [2], 88.1%.
As for `Cc1ccc(CN(N=Nc2nonc2N)c2nonc2N)c(C)c1`, under “H69AR cells + 2 uM doxorubicin”, the differential viability (reversal) is 2.63% (inactive). Also, the viability under setting [1] stood at 76.9% and the viability under setting [2] worked out at 79.6%.
Regarding `CCOc1ccc(N=Cc2c(O)n(-c3cccc(C)n3)c(=O)c3ccccc23)cc1`, the differential viability (reversal) (H69AR cells + 2 uM doxorubicin) was 10.8% (inactive). Also, the viability was 80.7% under setting [1] and 91.4% under setting [2].
In the case of `COc1ccc(-c2cc(C(F)(F)F)nc(NCc3cccnc3)n2)cc1`, the differential viability (reversal) (H69AR cells + 2 uM doxorubicin) is 1.23% (inactive). In addition, the viability is, setting by setting: under setting [1], 91.7%; under setting [2], 92.9%.
For `O=C(NC1CCCC1)C(c1ccccn1)N(C(=O)c1csnn1)C1CCCC1` (centres undefined) the same measures were 0.73% (inactive), 80.5% and 81.2%.
`O=C(Nc1ccc(Cl)cc1)c1cc2nc(C3CC3)cc(C(F)(F)F)n2n1`: the differential viability (reversal) (H69AR cells + 2 uM doxorubicin) was 10.2% (inactive). Further, the viability under setting [1] came out at 69.3% and the viability under setting [2] was 79.5%.
For `Cn1c(=O)c2c(SCC(=O)N3CCOCC3)nc(C3CC3)nc2n(C)c1=O`, in that order: -2.72% (inactive), 84.5% and 81.8%.
For `CCOc1ccc2c(c1)C(c1ccc(C)cc1)=NNC(c1ccc(C)cc1)=N2`, in that order: -43% (inactive), 64% and 21%.
`Cc1ccc(-n2ncc3c(=O)n(-c4ccc(C)c(C)c4)c(-c4ccco4)nc32)cc1`: the differential viability (reversal) (H69AR cells + 2 uM doxorubicin) was -39.7% (inactive). Further, the viability by setting is: under setting [1], 71%; under setting [2], 31.3%.
As for `O=C(CN1CCCCCC1)N1c2ccccc2Sc2ccc(C(F)(F)F)cc21`, the differential viability (reversal) (H69AR cells + 2 uM doxorubicin) was -13.5% (inactive). In addition, the viability runs as follows: under setting [1], 50.3%; under setting [2], 36.8%.
Consider `O=C(c1cccc(F)c1)N1CCC(O)(c2cccnc2)CC1`, for which the differential viability (reversal) (H69AR cells + 2 uM doxorubicin) was 5.21% (inactive). Further, the viability reads like this: under setting [1], 82.9%; under setting [2], 88.1%.
For `CCN(CC(=O)Nc1ccccc1OC)C(=O)Cn1cnc2ccccc2c1=O`, for the setting “H69AR cells + 2 uM doxorubicin”, the differential viability (reversal) was 8.46% (inactive). Further, the viability reads like this: under setting [1], 84.2%; under setting [2], 92.7%.
For the compound `CCn1c(SCC(=O)c2ccc3ccccc3c2)nnc1-c1cccs1`, the differential viability (reversal) (H69AR cells + 2 uM doxorubicin) was 5.66% (inactive). Also, the viability amounted to 98.1% under setting [1] and 104% under setting [2].
For the compound `CCNc1nc(NC(C)C)nc(OCCOC(=O)c2ccccc2)n1`, the differential viability (reversal) (H69AR cells + 2 uM doxorubicin) is -9.76% (inactive). The viability under setting [1] was 93.2% and the viability under setting [2] was 83.5%.
`O=C(NCc1ccco1)C1(c2ccc(Cl)cc2)CCCC1`: the differential viability (reversal) (H69AR cells + 2 uM doxorubicin) is -5.04% (inactive). Further, the viability is, setting by setting: under setting [1], 102%; under setting [2], 96.8%.
In the case of `Cc1ccc(NC(=O)Nc2ccc3oc(C)nc3c2)cc1`, the differential viability (reversal) (H69AR cells + 2 uM doxorubicin) was -17% (inactive). The viability worked out at 91.5% under setting [1] and 74.5% under setting [2].
As to `O=C(c1ccccc1Oc1ccccc1)N1CCN(c2ccc(F)cc2)CC1`, the differential viability (reversal) (H69AR cells + 2 uM doxorubicin) was 4.49% (inactive). The viability is, setting by setting: under setting [1], 95.8%; under setting [2], 100%.

One may read the viability as a read-out of living cells in per cent, often relative to untreated cells.
